# Assay results as given in PubChem BioAssay.
# Results with a measured potency or affinity are listed apart. Unmarked numbers belong to inactive results. How the calls were made is not given here.
# Assay: OVCAR8 cell viability loss – plate reader, dry powder samples, PAX8 project, dose response (AID 743197)
# Details: series mostly up to 35 µM; activity change, negative = cytotoxicity: at the top concentration
row,Structure (SMILES),"activity change, negative = cytotoxicity"
1,O=C(Nc1cccc(F)c1)N1CCCCN2[C@H](CO)[C@@H](c3ccc(C#Cc4ccccc4)cc3)[C@H]2C1,-113%
2,COc1ccc(S(=O)(=O)Nc2ccc3c(c2)C(=O)N([C@@H](C)CO)C[C@H](C)[C@@H](CN(C)C(=O)Nc2ccc(F)cc2)OCCCC[C@H](C)O3)cc1,-15.1%
3,C[C@@H]1CCCCO[C@H](CN(C)S(=O)(=O)c2ccc(F)cc2)[C@H](C)CN([C@@H](C)CO)C(=O)c2cc(NS(=O)(=O)c3ccc(Cl)cc3)ccc2O1,1.02%
4,C[C@@H]1CN([C@@H](C)CO)S(=O)(=O)c2ccc(C#Cc3ccncc3)cc2O[C@H]1CN(C)C(=O)Nc1ccc2c(c1)OCO2,7.75%
5,C[C@@H]1CCCCO[C@H](CN(C)Cc2ccc(Cl)c(Cl)c2)[C@@H](C)CN([C@@H](C)CO)C(=O)c2cc(NC(=O)Nc3ccccc3)ccc2O1,3.62%
6,C[C@H]1CN([C@@H](C)CO)C(=O)Cc2cc(NC(=O)NC3CCCCC3)ccc2O[C@@H]1CN(C)Cc1ccc(-c2ccccc2)cc1,-0.664%
7,C[C@H](CO)N1C[C@H](C)[C@@H](CN(C)C(=O)c2ccc3c(c2)OCO3)Oc2cc(C#Cc3ccccc3F)ccc2S1(=O)=O,40.3% [at 16 µM]
8,C[C@@H]1CCCCO[C@@H](CN(C)Cc2ccc(Cl)c(Cl)c2)[C@@H](C)CN([C@@H](C)CO)C(=O)c2cc(NC(=O)Nc3ccccc3)ccc2O1,-4.45% [at 30 µM]
9,C[C@H](CO)N1C[C@H](C)[C@@H](CN(C)S(=O)(=O)c2ccc(-c3ccccc3)cc2)OCc2cn(nn2)CCCC1=O,-18.7%
10,C[C@@H]1CN([C@H](C)CO)C(=O)c2cc(NC(=O)Nc3ccc(F)cc3)ccc2O[C@@H](C)CCCCO[C@H]1CN(C)Cc1ccc(C(F)(F)F)cc1,-4.06%
11,C[C@@H]1CCCCO[C@H](CN(C)Cc2ccc(C(F)(F)F)cc2)[C@@H](C)CN([C@@H](C)CO)C(=O)c2cc(NC(=O)Cc3ccccc3)ccc2O1,-30.7%
12,C[C@@H]1CN([C@H](C)CO)C(=O)c2cc(NC(=O)Nc3ccccc3)ccc2O[C@@H](C)CCCCO[C@H]1CN(C)Cc1ccc(C(F)(F)F)cc1,-32.4%
